According to PubChem BioAssay (NCATS):
Inconclusive results are not listed. Active and inactive are the calls of the source. Calls follow the shape of the dose curve; as a rule, active = well fitted inhibition curve with a large enough effect; inconclusive = small, poorly fitted or top-dose-only effect; inactive = flat fitted curve, though single readings scatter.

Tested on: Zika virus NS2B-NS3 protease
Test: Primary screen GU AMC qHTS for Zika virus inhibitors (AID 1347154);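 also: 0% = no-inhibitor control and -100% = no-enzyme control; nearly all actives have a fitted effect of over 70% in size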
Conditions: Zika NS2B-NS3 unlinked protease, AMC fluorogenic substrate; series mostly up to 54.1 µM; activity change, negative = inhibition: at the top concentration
Summary of the method: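 Unlinked Zika NS2B hydrophilic domain–NS3 protease complex at 25 nM in 10 mM Tris-HCl pH 8.0, 0.01% Tween 20, with an AMC peptide substrate. Fluorescence change (340/450 nm) over 15 min at room temperature, normalized to controls, fitted to 4-parameter Hill.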

SMILES | activity change, negative = inhibition | Potency
Cc1c(Cn2ccnc2)c2ccccc2n1CCC(=O)O | -1.7% (inactive) | –
CC1CCN(CCCC(=O)c2ccc(F)cc2)CC1 | – | inactive
CC(=O)OCC(COC(C)=O)OC(C)=O | -0.381% (inactive) | –
O=C(O)CCC(=O)O | 2.01% (inactive) | –
CCCCOC(=O)c1ccc(N)cc1 | 0.602% (inactive) | –
O=C(O)COC(=O)Cc1ccccc1Nc1c(Cl)cccc1Cl | 2.23% (inactive) | –
CCN(CC)CCOC(=O)C(c1ccccc1)c1ccccc1 | 0.192% (inactive) | –
Cn1cc(C(=O)[C@@H]2CCc3nc[nH]c3C2)c2ccccc21 | 1.2% (inactive) | –
OC(CCN1CCCC1)(c1ccccc1)C1CCCCC1 (stereo not given) | -0.475% (inactive) | –
CC1CC(OC(=O)c2ccccc2O)CC(C)(C)C1 (stereo not given) | 0.356% (inactive) | –
CCN(CC)CCc1nc(-c2ccccc2)no1 | -1.69% (inactive) | –
CC(=O)Nc1cccc(O)c1 | 0.201% (inactive) | –
COc1ccc(NS(=O)(=O)c2ccc(N)cc2)nn1 | -2.86% (inactive) | –
CCCCCC(C)N (stereo not given) | -2.31% (inactive) | –
O=C(NCN1CCOCC1)c1cnccn1 | -1.13% (inactive) | –
